# Measured values as given in PubChem BioAssay AID1159580 (chemical genetic matrix, 2015).
# Among all 5,500 compounds or so, about 2,000 (36%) were called active. Another 18% or so got no clear call; they are omitted. The list shows a part of the results. A number with no mark means an inactive call. Cut-off read from the data, not from the text of the source: active = normalized growth mostly below about 0.91 (no sharp cut-off); inconclusive = no clear call, values can overlap the other calls; inactive = mostly above about 0.92.
# Test: chemical genetic growth profiling, strain panel (AID 1159580);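 note: tested at 20 µM; growth read once vehicle control cultures reached saturation at 30 °C; 1 = growth at the plate median or of vehicle wells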
# Details: S. cerevisiae deletion strains, growth OD
smiles,measurement,setting,value
COC(=O)c1cc(=O)c(O)c2c(O)c(O)ccc2c1,normalized growth,"locus YJR043C, strain POL32, stronger effect = lower value",0.709 (active)
same,normalized growth,"locus YJR066W, strain TOR1, stronger effect = lower value",0.556 (active)
same,normalized growth,"locus YKL009W, strain mrt4, stronger effect = lower value",0.773 (active)
same,normalized growth,"locus YKL068W, stronger effect = lower value",0.808 (active)
same,normalized growth,"locus YKL085W, strain MDH1 (second series), stronger effect = lower value",0.793 (active)
same,normalized growth,"locus YKL085W, strain MDH1, stronger effect = lower value",0.793 (active)
same,normalized growth,"locus YKL160W, strain elf1, stronger effect = lower value",1.01
same,normalized growth,"locus YKL190W, strain CNB1, stronger effect = lower value",0.593 (active)
same,normalized growth,"locus YKR001C, strain vps1, stronger effect = lower value",0.764 (active)
same,normalized growth,"locus YKR026C, strain gcn3, stronger effect = lower value",0.961
same,normalized growth,"locus YKR091W, strain srl3, stronger effect = lower value",0.994
same,normalized growth,"locus YLL001W, strain dnm1, stronger effect = lower value",0.99
same,normalized growth,"locus YLL026W, stronger effect = lower value",0.994
same,normalized growth,"locus YLL041C, strain sdh2, stronger effect = lower value",0.999
same,normalized growth,"locus YLR027C, strain aat2, stronger effect = lower value",0.996
same,normalized growth,"locus YLR039C, strain RIC1, stronger effect = lower value",0.354 (active)
same,normalized growth,"locus YLR058C, strain SHM2, stronger effect = lower value",0.696 (active)
same,normalized growth,"locus YLR102C, strain apc9, stronger effect = lower value",0.966
same,normalized growth,"locus YLR113W, strain HOG1, stronger effect = lower value",0.795 (active)
same,normalized growth,"locus YLR221C, strain rsa3, stronger effect = lower value",0.97
same,normalized growth,"locus YLR258W, strain gsy2, stronger effect = lower value",0.996
same,normalized growth,"locus YLR262C, strain YPT6 (second series), stronger effect = lower value",0.847 (active)
same,normalized growth,"locus YLR268W, strain sec22, stronger effect = lower value",0.707 (active)
same,normalized growth,"locus YLR320W, strain mms22, stronger effect = lower value",0.984
same,normalized growth,"locus YLR342W, strain FKS1 (second series), stronger effect = lower value",0.569 (active)
same,normalized growth,"locus YLR342W, strain FKS1, stronger effect = lower value",0.978
same,normalized growth,"locus YLR357W, strain rsc2, stronger effect = lower value",0.925
same,normalized growth,"locus YLR370C, strain arc18, stronger effect = lower value",0.999
same,normalized growth,"locus YLR371W, strain rom2, stronger effect = lower value",0.781 (active)
same,normalized growth,"locus YLR384C, strain iki3, stronger effect = lower value",0.995
same,normalized growth,"locus YLR418C, strain cdc73, stronger effect = lower value",0.629 (active)
same,normalized growth,"locus YML016C, strain PPZ1, stronger effect = lower value",0.771 (active)
same,normalized growth,"locus YML032C, strain rad52, stronger effect = lower value",0.73 (active)
same,normalized growth,"locus YML120C, strain ndi1, stronger effect = lower value",0.997
same,normalized growth,"locus YML124C, strain tub3, stronger effect = lower value",0.952
same,normalized growth,"locus YMR058W, strain fet3, stronger effect = lower value",0.89 (active)
same,normalized growth,"locus YMR078C, strain ctf18, stronger effect = lower value",0.943
same,normalized growth,"locus YMR125W, strain sto1, stronger effect = lower value",0.989
same,normalized growth,"locus YMR129W, stronger effect = lower value",0.988
same,normalized growth,"locus YMR205C, strain PFK2, stronger effect = lower value",0.987
same,normalized growth,"locus YMR223W, strain ubp8, stronger effect = lower value",0.818 (active)
same,normalized growth,"locus YMR231W, strain pep5, stronger effect = lower value",0.995
same,normalized growth,"locus YMR263W, strain SAP30, stronger effect = lower value",0.882 (active)
same,normalized growth,"locus YMR307W, strain GAS1, stronger effect = lower value",0.477 (active)
same,normalized growth,"locus YNL067W, strain RPL9B, stronger effect = lower value",0.745 (active)
same,normalized growth,"locus YNL071W, strain lat1, stronger effect = lower value",1.02
same,normalized growth,"locus YNL153C, strain GIM3, stronger effect = lower value",0.841 (active)
same,normalized growth,"locus YNL183C, strain NPR1, stronger effect = lower value",0.643 (active)
same,normalized growth,"locus YNL209W, strain ssb2, stronger effect = lower value",0.99
same,normalized growth,"locus YNL233W, strain BNI4, stronger effect = lower value",0.678 (active)
same,normalized growth,"locus YNL248C, strain rpa49, stronger effect = lower value",0.99
same,normalized growth,"locus YNL250W, strain rad50, stronger effect = lower value",0.62 (active)
same,normalized growth,"locus YNL271C, strain bni1, stronger effect = lower value",0.731 (active)
same,normalized growth,"locus YNL298W, strain CLA4, stronger effect = lower value",0.725 (active)
same,normalized growth,"locus YNL307C, strain MCK1, stronger effect = lower value",0.953
same,normalized growth,"locus YNL322C, strain KRE1 (second series), stronger effect = lower value",0.967
same,normalized growth,"locus YNL322C, strain KRE1, stronger effect = lower value",0.638 (active)
same,normalized growth,"locus YNR049C, strain mso1, stronger effect = lower value",0.998
same,normalized growth,"locus YNR052C, strain pop2, stronger effect = lower value",0.7 (active)
same,normalized growth,"locus YOL006C, strain TOP1, stronger effect = lower value",0.326 (active)
same,normalized growth,"locus YOL012C, strain htz1",0.795
same,normalized growth,"locus YOL147C, strain pex11, stronger effect = lower value",0.91 (active)
same,normalized growth,"locus YOR001W, strain rrp6, stronger effect = lower value",0.985
same,normalized growth,"locus YOR061W, strain CKA2, stronger effect = lower value",0.664 (active)
same,normalized growth,"locus YOR069W, strain VPS5, stronger effect = lower value",0.796 (active)
same,normalized growth,"locus YOR070C, strain gyp1, stronger effect = lower value",0.995
same,normalized growth,"locus YOR080W, strain dia2, stronger effect = lower value",0.983
same,normalized growth,"locus YOR083W, strain WHI5, stronger effect = lower value",1
same,normalized growth,"locus YOR106W, strain vam3, stronger effect = lower value",0.966
same,normalized growth,"locus YOR136W, strain idh2, stronger effect = lower value",0.869 (active)
same,normalized growth,"locus YOR144C, strain elg1, stronger effect = lower value",0.822 (active)
same,normalized growth,"locus YOR184W, strain ser1, stronger effect = lower value",0.801 (active)
same,normalized growth,"locus YOR231W, strain MKK1, stronger effect = lower value",0.672 (active)
same,normalized growth,"locus YOR265W, strain rbl2, stronger effect = lower value",0.994
same,normalized growth,"locus YOR270C, strain vph1, stronger effect = lower value",1.04
same,normalized growth,"locus YOR290C, strain snf2, stronger effect = lower value",0.94
same,normalized growth,"locus YOR316C, strain cot1, stronger effect = lower value",0.952
same,normalized growth,"locus YPL051W, strain arl3, stronger effect = lower value",0.982
same,normalized growth,"locus YPL078C, strain atp4, stronger effect = lower value",1.02
same,normalized growth,"locus YPL106C, strain sse1, stronger effect = lower value",0.965
same,normalized growth,"locus YPL240C, strain hsp82, stronger effect = lower value",0.978
same,normalized growth,"locus YPL241C, strain CIN2, stronger effect = lower value",0.943
same,normalized growth,"locus YPL256C, strain CLN2, stronger effect = lower value",0.787 (active)
same,normalized growth,"locus YPR119W, strain clb2, stronger effect = lower value",0.94
same,normalized growth,"locus YPR141C, strain kar3, stronger effect = lower value",0.777 (active)
same,normalized growth,"locus YPR163C, strain tif3, stronger effect = lower value",0.832 (active)
same,normalized growth,"locus YPR167C, strain met16, stronger effect = lower value",0.802 (active)
same,normalized growth,"strain wtn01, stronger effect = lower value",0.785 (active)
